Ub-GFP proteasome – inhibits proteasome, raising ubiquitin-GFP reporter fluorescence; Ubiquitin-GFP reporter cells, proteasome inhibition, GFP fluorescence; response scale: untreated = 0%, 10 µM MG-132 = 100%; AID 526; Potency, µM (titrated, usually from 45.9 µM), actives largely listed as activators; 67,000 tested, under 10 active; active = well fitted activation curve with a large enough effect, not every such curve was filed as active; inconclusive = small, poorly fitted or top-dose-only effect, or another doubt; inactive = no such curve, though single readings can be large or run the other way
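GFP accumulation read-out: laser plate cytometry counting ubiquitin(G76V)-GFP-expressing U2OS cells after 4 hr compound exposure at 37 °C. Titrations spanned 46 uM to 2.9 nM; 0% = basal, 100% = 10 uM MG-132; concentration-response curves fitted.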
GBA activity – modulators of human glucocerebrosidase; 48,000 tested, 1.1% active; purified enzyme, resorufin glucoside fluorescence (screen aimed at inhibitors), 20 min; P04062; Potency, µM; in the data active = potency below about 15 µM; inconclusive = mostly about 16 µM to 33 µM;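 note: the screen sought inhibitors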
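Compounds titrated against 0.2 nM normal enzyme, 30 uM resorufin beta-D-glucopyranoside substrate, citrate/phosphate buffer with taurocholate and tween-20, pH 5.9. Reaction ran 20 min at room temperature; fluorescence (Ex 548/Em 600) gave AC50.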
FLuc inh – inhibitors of firefly luciferase; P08659; purified firefly luciferase, luminescence, 8 min; Potency, µM (top dose mostly 57.1 µM), most hits filed as inhibitors; 72,000 tested, 2.2% active; AID 411; note: nearly all actives have a fitted effect of over 40% in size
Target sequence (P08659 whole entry, looked up): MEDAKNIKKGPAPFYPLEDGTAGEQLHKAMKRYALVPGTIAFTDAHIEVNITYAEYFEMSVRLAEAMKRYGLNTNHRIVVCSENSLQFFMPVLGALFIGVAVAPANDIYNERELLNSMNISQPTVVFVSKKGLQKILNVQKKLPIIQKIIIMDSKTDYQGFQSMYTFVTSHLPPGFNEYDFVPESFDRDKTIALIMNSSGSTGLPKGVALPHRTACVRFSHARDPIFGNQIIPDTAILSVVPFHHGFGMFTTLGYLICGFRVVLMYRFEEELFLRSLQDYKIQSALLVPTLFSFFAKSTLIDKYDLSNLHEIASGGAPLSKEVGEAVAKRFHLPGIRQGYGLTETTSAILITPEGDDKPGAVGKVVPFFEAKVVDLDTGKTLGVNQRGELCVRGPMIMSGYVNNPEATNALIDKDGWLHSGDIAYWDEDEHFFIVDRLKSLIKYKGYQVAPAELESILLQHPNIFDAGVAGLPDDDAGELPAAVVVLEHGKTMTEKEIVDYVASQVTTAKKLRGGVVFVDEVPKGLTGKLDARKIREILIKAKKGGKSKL
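Luminescence read-out after 8 min at room temperature; enzyme reaction used luciferin plus 10 uM ATP (linear range) in imidazole buffer pH 7.2 with KCl, MgCl2, Tween 20 and BSA. Each sample was run as a titration.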
HBB splice mod – hemoglobin beta splicing modulation | HBB splicing reporter cell assay, activation; EGFP reporter with mutant IVS2-654 intron; response scale: normalised to 500 nM splice-correcting PNA | Potency, µM (highest dose often 46.1 µM), most hits filed as activators | 65,000 tested, 0.06% active
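Compounds were applied for 2 days to HeLa EGFP-654 cells, 500/well in Optimem with 2% FCS. The reporter's EGFP is disrupted by mis-splicing of beta-globin intron IVS2-654. Readout: summed well GFP fluorescence from 488 nm laser scanning; reference was 500 nM antisense […] 654 PNA.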
Epigenetic mod – epigenetic GFP locus derepression in mouse cells. mouse C127i GFP locus derepression, cytometry, 30 h. Potency, µM (doses to about 46.1 µM). 68,000 tested, 0.09% active
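Murine C127i mammary cells carrying a silenced, stably integrated CMV-driven GFP reporter were treated with compound for 30 hours at 37 C. After PBS washes, GFP-positive cells were counted by laser-scanning microplate cytometry.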
PK Bst – pyruvate kinase (B. stearothermophilus) modulation; purified pyruvate kinase, luminescence ATP production; ribose 5-phosphate activator present at AC10; Potency, µM; 51,000 tested, 1.2% active; AID 361; in the data active = potency below about 11 µM; inconclusive = mostly about 12 µM to 25 µM;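 the screen sought inhibitors and activators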
Numbers stand for hits; – = inactive; ? = inconclusive; · = not tested or not shown; [ ] = another dose, or the depositor's remark. Compounds with a hit are over-represented: about 3.3% of the library has one in this group of screens. Unless noted, calls come from the whole dose curve; as a rule, active = well fitted curve in the direction sought with a large enough effect; inconclusive = small, poorly fitted or top-dose-only effect, or another doubt; inactive = no such curve, though single readings can be large; an effect the other way counts as inactive or inconclusive.

SMILES | Ub-GFP proteasome | GBA activity | FLuc inh | HBB splice mod | Epigenetic mod | PK Bst
CN(C)S(=O)(=O)c1ccc(S(=O)(=O)N(Cc2ccccn2)Cc2ccco2)cc1 | – | 6.66 | – | – | – | –
CCCCCCCCC1CO1 (stereo not given) | · | · | · | – | · | ·
CCOc1ccc2nc(NC(=O)c3ccoc3C)sc2c1 | –[9.17 µM] | · | 1.6µM | –[0.0738 µM] | – | ·
O=C(c1ccco1)N1CCC2(CC1)CN(c1cccc(-c3ccccc3)c1)C2 | – | · | –[11.4 µM] | – | –[9.22 µM] | ·
CCn1c(SCC(=O)c2ccc3c(c2)OCCO3)nnc1-c1ccco1 | – | – | 15.8µM | – | – | ·
Cc1ccc(-c2cc(C(=O)NCC3CCCO3)no2)cc1 (stereo not given) | – | – | 12.6µM | – | – | –
CCOc1ccccc1NC(=O)CC1Nc2ccccc2NC1=O (stereo not given) | – | – | – | – | – | –
Cc1cc(C)n(CCOC(=O)c2sc3ccccc3c2Cl)n1 | – | – | 16µM | – | – | –
O=Nc1ccc(Nc2ccccc2)cc1 | · | · | · | – | · | ·
O=C(Nc1cccc(C(F)(F)F)c1)c1cc(-c2cccs2)on1 | – | 4.85 | – | – | – | –
COc1ccc(-n2c(C)cc(C(=O)CSc3nn4c(=O)c(C(C)(C)C)nnc4s3)c2C)cc1 | – | – | 2µM | – | – | –
S=C(Nc1ccccn1)c1ccccn1 | – | · | 20µM | –[9.22 µM] | 3.98µM | ·
COc1ccc(-c2cc3ccccc3n2CC(O)CNC(CO)(CO)CO)cc1 (stereo not given) | – | 14.2 | – | – | – | –
COC(=O)c1ccccc1NC(=O)COC(=O)c1cccnc1 | – | – | – | · | – | –
CCOC(=O)CSc1nnc2n(Cc3ccccc3)c(=O)c3c4c(sc3n12)CCC4 | · | · | – | · | – | 5.06
NC(=O)c1cccc(N)c1 | – | · | – | – | – | ·
Cc1ccnc(NC(=O)CCC(=O)N(CC(=O)NC(C)(C)C)C2CCCC2)c1 | – | – | – | · | – | –
Cc1nc(NC2CCCCC2)c2nc(-c3ccccc3)n(CCN(C)C)c2n1 | – | · | · | – | · | ·
O=c1c2c(nc3c(-c4ccc(Cl)cc4)c[nH]n13)CCCC2 | – | 6.48 | – | – | – | 3.25
COc1ccc(O[C@H]2C=C[C@@H](c3ccccc3)O[C@H]2COC(=O)CC/C(C)=N\O[C@@H](C)CN2CCCCc3nc(C)c(C)cc32)cc1 | · | · | –[11.4 µM] | –[9.22 µM] | · | ·
CCn1cnc2cc(NCc3ccncc3)ccc21 | – | – | – | – | – | –
O=C(Nc1ccc(N2CCN(C(=O)c3ccccc3)CC2)c(Cl)c1)c1ccc(Br)o1 | · | · | – | · | – | –
CN(Cc1ccccc1)Cn1ccnc1 | –[9.17 µM] | · | –[11.4 µM] | –[9.22 µM] | –[9.22 µM] | ·
COc1ccc(Nc2cc(C)nc(N3CCOCC3)n2)cc1 | · | 10.7 | – | –[0.369 µM] | – | 1.52
CCN1CCN(C(=O)c2cc3c(=O)n4ccccc4nc3n2Cc2ccccc2)CC1 | – | – | 7.94µM | – | – | ?
SMILES | Ub-GFP proteasome | GBA activity | FLuc inh | HBB splice mod | Epigenetic mod | PK Bst
COc1ccc(OC)c(NC(=O)c2[nH]c(C)c(C(C)=O)c2C)c1 | – | – | – | – | – | –
CC1CCc2nc(NC(=O)Cc3cccs3)sc2C1 (stereo not given) | – | – | – | – | – | ·
CCCCNc1nc(C)nc2c1nc(-c1ccccc1)n2C(C)CCCN(CC)CC (stereo not given) | – | · | · | – | · | ·
CCCCCCCCCCCCCCCCCC(=O)NC[C@@H](COP(=O)([O-])OCC[N+](C)(C)C)OCC | – | · | – | – | – | ·
CCOc1ccc2nc(NC(=O)Nc3cccs3)sc2c1 | – | · | 0.63µM | – | · | ·
CN(C)c1ccc(N/C=C/C(=O)c2ccccc2)cc1 | – | – | 0.316µM | – | – | 0.422
Cn1c(-c2ccc(Br)o2)nc2cc(Br)ccc21 | · | – | 6.3µM | –[0.369 µM] | – | ·
COc1ccc(Cn2c(C3CC3)nc3ccc(NC(=O)C4CC4)cc3c2=O)cc1 | – | – | 16µM | – | – | ·
Cc1cccnc1Nc1nc(-c2ccc(O)cc2O)cs1 | – | ? | 16µM | – | – | 1.7
Cn1c(=N)n(CC(=O)C(C)(C)C)c2ccccc21 | – | 13.1 | – | · | – | –

High-throughput results deposited in PubChem by National Center for Advancing Translational Sciences (NCATS).
